Results: PubChem BioAssay (Tox21)
Results filed as inconclusive are left out. The source made the active and inactive calls. Unless noted, the call rests on the fitted dose curve; in most records, active means well fitted curve in the direction sought with a large enough effect in the repeat runs; inconclusive means weak or mixed curves; inactive means no such curve, though single readings can be large; an effect the other way counts as inactive or inconclusive.

Assays:
[1] = A CellTox Green Cytotoxicity Assay to monitor cytotoxicity in HepG2 cells - 0 hour (AID 1224882); conditions: CellTox Green fluorescence; series mostly up to 76.8 µM; further: nearly all actives have a fitted effect of over 35% in size; further: potency means the concentration at half of the fitted maximal effect
Outline: (§1)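 Using 1536-well format, dye-containing HepG2 suspension was seeded, allowed 5 h at 37 C/5% CO2, dosed by pintool with compounds, positive and negative controls, and imaged for fluorescence across 40 h.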

[2] = qHTS RealTime-Glo MT Cell Viability Assay in HepG2 cells - 16 hour (AID 1224885); conditions: RealTime-Glo luminescence; series mostly up to 76.8 µM; further: nearly all actives have a fitted effect of over 50% in size; further: potency means the concentration at half of the fitted maximal effect
Outline: (§2)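 HepG2 cells (600/well) were dispensed with RealTime-Glo reagents, incubated 5 h at 37 °C, then treated with compounds in DMSO for up to 40 h. Nonlytic NanoLuc luminescence reflecting viable cells was read at each stated time point.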

[3] = qHTS RealTime-Glo MT Cell Viability Assay in HEK293 cells - 24 hour (AID 1224886); conditions: RealTime-Glo luminescence; series mostly up to 76.8 µM; further: potency means the concentration at half of the fitted maximal effect; nearly all actives have a fitted effect of over 50% in size
Outline: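 HEK293 cells seeded with NanoLuc/prosubstrate reagent, rested 5 h at 37 C, then dosed and kept at 37 C up to 40 h. Nonlytic real-time luminescence from viable cells read at 0, 8, 16, 24, 32 and 40 h.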

[4] = A CellTox Green Cytotoxicity Assay to monitor cytotoxicity in HEK293 cells - 16 hour (AID 1224888); conditions: CellTox Green fluorescence; series mostly up to 76.8 µM; further: nearly all actives have a fitted effect of over 35% in size
Outline: (§3)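 Fluorescence intensity, read at 0, 8, 16, 24, 32 and 40 h of compound treatment, reflected dye binding to DNA of dead HEK293 cells; compounds (23 nL, DMSO) were added 5 h after plating cells with reagent.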

[5] = qHTS RealTime-Glo MT Cell Viability Assay in HepG2 cells - 0 hour (AID 1224889); conditions: RealTime-Glo luminescence; series mostly up to 76.8 µM; further: nearly all actives have a fitted effect of over 50% in size
Outline: as §2

[6] = A CellTox Green Cytotoxicity Assay to monitor cytotoxicity in HepG2 cells - 8 hour (AID 1224890); conditions: CellTox Green fluorescence; series mostly up to 76.8 µM; further: nearly all actives have a fitted effect of over 45% in size; further: potency means the concentration at half of the fitted maximal effect
Outline: as §1

[7] = qHTS assay to identify small molecule antagonists of the estrogen receptor alpha (ER-alpha) signaling pathway using the BG1 cell line in the presence of 0.1 nM 17-beta-estradiol - cell viability counter screen (AID 1259241); conditions: VM7Luc4E2 (BG1) viability, CellTiter-Fluor protease, 22 h, 0.1 nM estradiol agonist added; series mostly up to 92.4 µM; further: nearly all actives have a fitted effect of over 40% in size
Outline: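 VM7Luc4E2 cells (endogenous full-length ER-alpha, 4xERE-luciferase), cultured 5 days in charcoal-stripped serum, exposed to compounds with 0.1 nM 17beta-estradiol (final) for 22 hr at 37C. Viability read in same wells as live-cell protease fluorescence after 30 min.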

[8] = target: Estrogen receptor (Homo sapiens) (UniProt P03372); assay: qHTS assay to identify small molecule antagonists of the estrogen receptor alpha (ER-alpha) signaling pathway using the BG1 cell line in the presence of 0.1 nM 17-beta-estradiol (AID 1259244); conditions: VM7Luc4E2 (BG1) ERE-luciferase, antagonist mode, 0.1 nM E2, 22 h; series mostly up to 92.4 µM; further: nearly all actives have a fitted effect of over 50% in size; further: potency means the concentration at half of the fitted maximal effect
Outline: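 Estradiol at 0.1 nM (final) stimulates the endogenous ER-alpha of VM7Luc4E2 cells carrying an ERE-driven luciferase; compounds are co-incubated 22 h at 37C and luciferase output quantified by luminescence.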

[9] = qHTS assay to identify small molecule HDAC inhibitors (AID 1259364); conditions: HCT-116 HDAC-Glo I/II luminescence, 2 h; series mostly up to 92.4 µM;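 further: wild-type HCT-116 cells with endogenous class I/II HDAC activity; top concentration of the series differs between compounds; nearly all actives have a fitted effect of over 45% in size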
Outline: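 Read-out: luminescence of HDAC-Glo I/II reagent, 30 min RT, reflecting class I/II deacetylase activity in whole HCT-116 cells pre-exposed 2 h to DMSO-dissolved compounds.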

[10] = qHTS assay to identify small molecule agonists of the sonic hedgehog signaling (Shh) pathway - cell viability counter screen (AID 1259366); conditions: NIH/3T3 Gli1-Luc viability, CellTiter-Fluor, 24 h; series mostly up to 92.4 µM; further: nearly all actives have a fitted effect of over 50% in size; further: potency means the concentration at half of the fitted maximal effect
Outline: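 NIH/3T3-derived Gli1-Luc reporter cells, 2,000 per well, received compound after 4 h and were treated about 23 h at 37C. Viability measured in the same wells by CellTiter-Fluor fluorescence after 1 h.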

[11] = qHTS assay to identify small molecule agonists of the sonic hedgehog signaling (Shh) pathway (AID 1259368; calls by dose curve;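 further: NIH/3T3-derived 3T3Gli1-Luc cells carrying a stable Gli1-driven firefly luciferase reporter; nearly all actives have a fitted effect of over 15% in size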); conditions: NIH/3T3 Gli1-Luc reporter, luciferase, 24 h; series mostly up to 92.4 µM
Outline: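 A Gli1 transcriptional response element controlled firefly luciferase in 3T3Gli1-Luc cells. Compounds and a positive control were added 4 hr after plating, and cells were incubated a further 24 hr at 37 C before luminescence detection.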

[12] = qHTS assay to identify small molecule antagonists of the sonic hedgehog signaling (Shh) pathway (AID 1259369; calls by dose curve; further: potency means the concentration at half of the fitted maximal effect; nearly all actives have a fitted effect of over 45% in size); conditions: NIH/3T3 Gli1-Luc reporter, Shh antagonist, luminescence 24 h; series mostly up to 92.4 µM
Outline: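 For antagonist detection, the reporter line received test compounds together with conditioned medium, incubated 24hr at 37 C, 5% CO2, then luminescence was recorded following 30min room-temperature luciferase reagent incubation.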

[13] = qHTS RealTime-Glo MT Cell Viability Assay in HEK293 cells - 8 hour (AID 1224887); conditions: RealTime-Glo luminescence; series mostly up to 76.8 µM
Outline: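 Viable HEK293 cells reduce a cell-permeant prosubstrate; the product diffuses out and is consumed by NanoLuc in the medium to give light. Compounds went in after a 5 h incubation and plates were read over the treatment course.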

[14] = qHTS assay to identify small molecule antagonists of the androgen receptor (AR) signaling pathway using the MDA cell line in the presence of 0.5 nM R1881 - cell viability counter screen (AID 1259242); conditions: MDA-kb2 viability, CellTiter-Fluor protease fluorescence, 16 h; series mostly up to 92.4 µM; further: nearly all actives have a fitted effect of over 45% in size
Outline: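 Viability of MDA-kb2 cells was multiplexed with the luciferase AR readout; after 16 hr with compounds and R1881 at 0.5 nM final, CellTiter-Fluor fluorescence was recorded.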

[15] = target: Androgen receptor (Homo sapiens) (UniProt P10275); assay: qHTS assay to identify small molecule antagonists of the androgen receptor (AR) signaling pathway using the MDA cell line in the presence of 0.5 nM R1881 (AID 1259243); conditions: MDA-kb2 MMTV-luciferase, R1881 0.5 nM, 16 h; series mostly up to 92.4 µM
Outline: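 Reporter cells cultured without CO2 receive test chemicals, then 0.5 nM R1881 final; after 16 hr at 37C, ONE-Glo is added and light output recorded.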

[16] = qHTS assay to identify small molecule phospholipidosis (PLD) inducers (AID 1259344; active means well fitted curve in the direction sought with a large enough effect; an effect the other way counts as inactive or inconclusive); conditions: HepG2 phospholipidosis, LipidTOX Red imaging, 24 h; series mostly up to 38.3 µM
Outline: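 Quantitative HTS in HepG2: compound plus LipidTOX Red dye for 24 h, paraformaldehyde fixation with Hoechst 33342, widefield high-content imaging; amiodarone as positive and DMSO as negative control.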

[17] = qHTS assay to identify small molecule HDAC inhibitors - cell viability counter screen (AID 1259365); conditions: HCT-116 viability, CellTiter-Glo ATP luminescence, 2 h; series mostly up to 92.4 µM; further: nearly all actives have a fitted effect of over 50% in size
Outline: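 Wild-type HCT-116 cells, 1,500/well, cultured overnight, then compound-treated 2 h at 37 C. Viability measured as ATP luminescence with CellTiter-Glo after 30 min at room temperature.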

[18] = A CellTox Green Cytotoxicity Assay to monitor cytotoxicity in HEK293 cells - 8 hour (AID 1224884); conditions: CellTox Green fluorescence; series mostly up to 76.8 µM; further: nearly all actives have a fitted effect of over 35% in size
Outline: as §3

Measured: Potency

Chain of Estrogen receptor (Homo sapiens) (P03372 whole entry, looked up): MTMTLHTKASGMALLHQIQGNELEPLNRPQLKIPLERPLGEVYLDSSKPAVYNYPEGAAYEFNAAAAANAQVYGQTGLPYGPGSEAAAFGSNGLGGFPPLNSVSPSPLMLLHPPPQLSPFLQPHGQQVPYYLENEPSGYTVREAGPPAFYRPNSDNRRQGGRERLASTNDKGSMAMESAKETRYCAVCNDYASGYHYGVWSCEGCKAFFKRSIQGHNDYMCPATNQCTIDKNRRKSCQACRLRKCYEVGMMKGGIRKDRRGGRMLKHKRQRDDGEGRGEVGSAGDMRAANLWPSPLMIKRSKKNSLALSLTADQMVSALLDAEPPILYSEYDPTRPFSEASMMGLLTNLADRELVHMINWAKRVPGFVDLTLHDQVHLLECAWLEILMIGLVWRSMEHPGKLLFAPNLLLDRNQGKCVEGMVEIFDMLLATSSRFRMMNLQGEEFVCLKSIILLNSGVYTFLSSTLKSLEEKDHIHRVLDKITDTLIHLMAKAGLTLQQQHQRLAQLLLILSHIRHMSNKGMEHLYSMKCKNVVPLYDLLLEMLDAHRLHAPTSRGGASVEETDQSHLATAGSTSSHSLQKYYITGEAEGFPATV
Chain of Androgen receptor (Homo sapiens) (P10275 whole entry, looked up): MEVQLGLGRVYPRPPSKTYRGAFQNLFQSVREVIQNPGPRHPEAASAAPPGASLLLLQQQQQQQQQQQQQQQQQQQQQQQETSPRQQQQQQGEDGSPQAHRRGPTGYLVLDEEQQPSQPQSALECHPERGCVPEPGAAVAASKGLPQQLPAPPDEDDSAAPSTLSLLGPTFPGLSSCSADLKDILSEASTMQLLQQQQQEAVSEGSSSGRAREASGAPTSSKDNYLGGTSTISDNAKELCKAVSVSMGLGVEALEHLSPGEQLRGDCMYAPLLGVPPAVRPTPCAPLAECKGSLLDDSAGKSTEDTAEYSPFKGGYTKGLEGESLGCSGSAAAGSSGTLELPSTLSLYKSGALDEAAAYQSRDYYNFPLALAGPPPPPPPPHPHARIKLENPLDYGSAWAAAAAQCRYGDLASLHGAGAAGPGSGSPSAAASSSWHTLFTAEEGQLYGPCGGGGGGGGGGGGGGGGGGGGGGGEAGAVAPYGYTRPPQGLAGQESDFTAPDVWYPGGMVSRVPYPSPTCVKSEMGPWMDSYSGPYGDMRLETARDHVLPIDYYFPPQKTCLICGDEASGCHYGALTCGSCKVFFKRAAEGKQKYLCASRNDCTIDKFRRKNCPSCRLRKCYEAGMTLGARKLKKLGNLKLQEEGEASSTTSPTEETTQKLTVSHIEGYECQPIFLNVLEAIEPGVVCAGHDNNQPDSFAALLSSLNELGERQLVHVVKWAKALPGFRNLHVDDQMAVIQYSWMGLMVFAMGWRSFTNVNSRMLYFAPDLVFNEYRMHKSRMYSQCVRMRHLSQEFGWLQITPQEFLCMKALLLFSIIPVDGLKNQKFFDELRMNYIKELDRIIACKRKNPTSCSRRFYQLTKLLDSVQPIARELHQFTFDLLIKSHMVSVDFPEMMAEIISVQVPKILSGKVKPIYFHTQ

Oc1ccc(C2(c3ccc(O)cc3)CC3CC2C2CCCC32)cc1 (stereo not drawn)
active: [3] 41.9 µM | [8] 0.117 µM | [10] 58.7 µM | [12] 20.8 µM
inactive: [1] | [2] | [4] | [5] | [6] | [7] | [9] | [11]

COc1cc(-c2nc(NC(=O)c3cc4cc(C)cc(C)c4n3CC(=O)O)sc2CCC2CCCCC2)c(OC)cc1Cl
inactive: [13] | [4] | [7] | [8] | [9] | [10] | [11]
active: [1] 44.9 µM | [2] 35.7 µM | [6] 40 µM

OCc1c[nH]c2ccccc12
inactive: [1] | [6] | [7] | [14] | [16] | [9] | [17] | [10] | [11]
active: [15] 17.2 µM | [12] 30.6 µM

N=C1N=C(N)c2ccccc21
active: [3] 24.5 µM
inactive: [1] | [18] | [13] | [4] | [5] | [6] | [7] | [14] | [9]
